An excerpt weighted towards active compounds, which were near 18% of everything screened.
DT40 TDP1 no CPT: qHTS for Inhibitors of human tyrosyl-DNA phosphodiesterase 1 (TDP1): qHTS in cells in absence of CPT. actives 15% (n = 420,000). DT40 Tdp1-/- hTDP1 cells, no CPT, ATP luminescence, 48 h. Potency, µM (top dose mostly 46.2 µM), for the others: at the highest dose activity change, negative = growth inhibition, hits mostly inhibitors; note: potency is the fitted concentration of half-maximal effect; nearly all actives have a fitted effect of over 55% in size
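Compound effects on proliferation are scored in DT40 Tdp1-/-;hTDP1 cells in the absence of CPT. ATP levels (CellTiter-Glo luminescence) are recorded after a ≥48 hr, 37 °C incubation.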
TDP1 block: blocks human tyrosyl-DNA phosphodiesterase 1; recombinant TDP1, AlphaScreen DNA substrate cleavage; Q9NUW8; actives 0.28% (n = 350,000); AID 485290; Potency, µM (series often up to 130 µM), for inactives: at the top dose activity change, negative = inhibition, actives largely listed as inhibitors; note: potency is the fitted concentration of half-maximal effect; nearly all actives have a fitted effect of over 40% in size
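AlphaScreen read-out: signal falls as enzyme removes the 3' tyrosine-FITC from a 5'-biotinylated DNA oligo (15 nM, 5 min, RT). Enzyme was E. coli-made recombinant Tdp1 at 1 nM, exposed to compound for 15 min beforehand; beads 10 ug/ml, 10 min.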
CtBP-E1A inh: blocks the CtBP interaction with E1A | AlphaScreen GST-E1A/His-CtBP binding, 1536-well; active compounds read low | activity change, % (concentration not given with the values) | actives 0.49% (n = 340,000) | AID 651724; in the data active = activity change below about -65%; inconclusive = mostly about -30% to -63%
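Protein mix (5X: 125 nM each GST-E1A, His-CtBP) was incubated with pinned compound 2 h at 37 deg C in dark, in 50 mM Tris pH 8.0 buffer with 300 mM NaCl. Glutathione donor and nickel acceptor beads followed; AlphaScreen signal read after 1 h.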
Six1-Eya2 inh: blocks human Six1 binding to Eya2; AID 651725; activity change, % (concentration not given with the values); actives 0.56% (n = 360,000); AlphaScreen GST-Six1/His-Eya2 binding, biochemical; active compounds read low; Q15475+O00167; in the data active = activity change below about -65%; inconclusive = mostly about -30% to -63%
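Homogeneous AlphaScreen proximity assay pairing GST-Six1 with His-tagged Eya2 (added as 5X mix: 250 nM and 500 nM) in 50 mM Tris pH 8.0, 300 mM NaCl, 1 mM TCEP. Glutathione donor and nickel acceptor beads; 1 h, 37 °C, dark.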
DT40 TDP1 CPT: DT40-hTDP1 cell growth loss with CPT | chicken DT40 Tdp1-/-;hTDP1 cells + 20 nM CPT, ATP luminescence, 48 h | Potency, µM (highest dose often 46.2 µM), inactives show top-dose activity change, negative = growth inhibition, most hits filed as inhibitors | actives 12% (n = 420,000) | AID 686979; note: potency is the fitted concentration of half-maximal effect; nearly all actives have a fitted effect of over 55% in size
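Cell growth measured by CellTiter-Glo luminescence after a minimum 48 h, 37 C compound exposure with 20 nM CPT in Tdp1-knockout DT40 cells stably expressing hTDP1, seeded 400/well; qHTS titration format.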
IL-1B inflam inh: blocks inflammasome-driven IL-1 beta release; THP-1 LPS/ATP IL-1B secretion, AlphaLISA, 16 h; active compounds read low; activity change, % at 57.5 µM; actives 4.7% (n = 360,000); in the data active = activity change below about -50%; inconclusive = mostly about -30% to -49%
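THP-1 cells pretreated 1 hr with compounds (up to 57.5 uM final), then stimulated with LPS (250 ng/mL final) plus ATP (1.25 mM final); secreted IL-1B measured by AlphaLISA after 16 hr, decreased signal indicating inhibition.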
Active calls of the source: *; ? = inconclusive; / = not tested or not shown; ! = repeats disagree; [ ] = another dose, or the depositor's remark. Unless noted, calls come from the whole dose curve; as a rule, active = well fitted curve in the direction sought with a large enough effect; inconclusive = small, poorly fitted or top-dose-only effect, or another doubt; inactive = no such curve, though single readings can be large; an effect the other way counts as inactive or inconclusive. % is set by controls: 0 for no effect and ±100 for the full control effect.

SMILES | DT40 TDP1 no CPT | TDP1 block | CtBP-E1A inh | Six1-Eya2 inh | DT40 TDP1 CPT | IL-1B inflam inh
O=c1[nH]c(=S)n(CCC2=CCCCC2)c(O)c1/C=N/Nc1ccccc1 | -5% | / | -30 | -3 | -9% | 0
CC(=O)Nc1cccc(-c2csc(C(O)c3cccc(Cl)c3)n2)c1 (centres undefined) | 18µM* | / | -5 | 2 | 23µM* | 5
CCN(C[C@H]1N[C@@](CC)(C(=O)OC)[C@H]2C(=O)N(Cc3ccccc3)C(=O)[C@@H]12)S(=O)(=O)c1ccc(OC)cc1 | ? | 0% | 0 | 2 | 23µM* | -18
CCC(=O)N1CC(=O)Nc2ccc(C)cc2C1c1ccc(F)cc1 (centres undefined) | 9.2µM* | 6% | / | / | 3.7µM* | /
COc1ccc(OC)c(N2C(=O)NC(=O)C3(Cc4cc(C)ccc4N(C)C3)C2=O)c1 (centres undefined) | ? | 5% | -11 | -1 | ? | 7
COC(=O)C1=C(c2ccc(F)cc2OCc2ccccc2)C[C@@H]2CC[C@H]1N2C(=O)NCCOc1ccccc1Cl | 16µM* | 1% | -24 | 1 | 21µM* | -5
NP(=O)(OCCCCc1ccccc1)Oc1ccccc1Cl (centres undefined) | -27% | / | -1 | -1 | -9% | 21
CCN(CC)c1ccc(N=Cc2c(O)n(-c3ccccc3C)c(=O)[nH]c2=O)cc1 | ? | 9% | -1 | -16 | 23µM* | -7
COc1cccc(-c2nc3cc4c(cc3cc2CN(C(=O)c2cccs2)C2CC2)CCC4)c1OC | 16µM* | / | / | / | ? | /
O=C1Nc2ccccc2C2(CCN(CCc3ccc(C(F)(F)F)cc3)CC2)O1 | / | 10% | / | / | / | /
C[C@]12CC[C@H](O)CC1=CC[C@@H]1[C@@H]2CC[C@]2(C)C(=O)CC[C@@H]12 | ? | / | -3 | -1 | ? | 57
CC(C)OP(=O)(OC(C)C)C(O)c1cccnc1 (centres undefined) | -3% | 5% | -15 | 3 | -1% | 16
CC(C)C1C(=O)N2CCCC2[C@]2(O)O[C@@](NC(=O)[C@@H]3C=C4c5cccc6[nH]cc(c56)C[C@H]4N(C)C3)(C(C)C)C(=O)N12 (some centres undefined) | ? | 10%[56.1 µM] | / | / | 9.4µM* | /
CC1(Cc2ccc(C(F)(F)F)nc2)C(=O)Nc2cc(-c3ccccc3Cl)ccc21 (centres undefined) | ? | / | -13 | -1 | 16µM* | /
Cc1c(C(=O)c2cccc3ccccc23)c2cccc3c2n1[C@H](CN1CCOCC1)CO3 | 4.6µM*! | -6%[56.1 µM] | -17 | -23 | 2.9µM*! | -27
Cc1cc(C)[n+](C2C3CC4CC(C3)CC2C4)o1 (centres undefined) | 21µM* | 1% | 9 | 2 | -29% | 14
COC(=O)C1=C(c2ccc(C(C)=O)cc2)C[C@@H]2CC[C@H]1N2C(=O)N1CCC(O)(c2ccc(Cl)cc2)CC1 | 9.2µM* | 3% | -8 | -3 | 16µM* | -16
Cc1nn(C)cc1/C=C1/CC2C3CC=C4CC(O)CCC4(C)C3CCC2(C)C1=O (centres undefined) | ? | / | 0 | -5 | 1% | 31
CC(=O)N1CN2CN(C(C)=O)CC(C(=O)c3ccc([N+](=O)[O-])cc3)(C2)C1 | 0% | -3% | 7 | 5 | 2% | 5
O=C(c1ccccc1F)c1cn(Cc2ccccc2)c2ccccc12 | ? | -6% | 11 | 7 | ? | -6
CCCNC(=O)N1[C@H]2CC[C@@H]1C(C(=O)OC)=C(c1cccc(Cl)c1)C2 | ? | 1% | 5 | 1 | ? | 39
CC(C)(C)OC(=O)N1CCCC(C(=O)Nc2cccc(C(=O)NCCc3ccccc3)c2)C1 (centres undefined) | 21µM* | / | -9 | 6 | 15µM* | 10
CSc1nnc(OC(=O)N(C)C)n1-c1ccc(Cl)cc1 | -13% | -2% | / | 4 | 0% | 3
Cc1ccc(O)c(C(=O)c2cc(C(=O)NCc3ccccc3)c(=O)n(Cc3ccccc3)c2)c1 | 12µM* | 5% | -16 | -20 | 7.3µM* | -30
COC(=O)C1=C(c2ccc(OCc3ccccc3)cc2)C[C@@H]2CC[C@H]1N2C(=O)NCCc1ccc(F)cc1 | ? | / | 0 | -5 | 21µM* | 0
SMILES | DT40 TDP1 no CPT | TDP1 block | CtBP-E1A inh | Six1-Eya2 inh | DT40 TDP1 CPT | IL-1B inflam inh
CN[C@@H]1C[C@@H](c2ccc(Cl)c(Cl)c2)c2ccccc21 | 12µM* | 9%[56.1 µM] | / | / | 24µM* | /
CCC(=NCCc1c[nH]c2ccccc12)c1c(O)n(C)c(=O)n(C)c1=O | 6.3µM* | 6% | -20 | -14 | 4µM* | ?
O=C(CN1CCOCC1)c1cccc2ccccc12 | ? | -9% | 3 | -1 | -24% | -2
CC(C)(C)c1cc([N+](=O)[O-])cc(C(C)(C)C)c1O | 5.2µM* | 3% | 2 | -2 | 10µM* | -16
CCn1c(O)c(/C=N/NC(=O)c2ccccc2)c(=O)[nH]c1=S | -6% | 8% | -91* | -93* | -5% | 9
Cc1cccc(NC(=O)Cn2cc(C(=O)c3ccccc3)c3ccccc32)c1 | ? | 2% | / | / | ? | /
C=CC[C@@H](C)CC(=O)C(CCCN=[N+]=[N-])SOOc1ccccc1 (some centres undefined) | ? | -7% | 29 | 15 | ? | 0
CC(=NCc1cccnc1)c1c(O)n(-c2ccc(Cl)cc2)c(=O)[nH]c1=O | 7% | 0% | 0 | 2 | 10% | /
COC(=O)C1=C(c2cccc(OC)c2OC)C[C@@H]2CC[C@H]1N2C | -13% | 0% | 3 | 0 | -2% | 9
Cc1ccccc1-n1c(/C=C/c2ccccc2F)nc2ccccc2c1=O | 8.2µM* | 2%[12.3 µM] | / | / | 21µM* | /
COc1cc(/C=C/[N+](=O)[O-])ccc1O | 9.2µM* | 5% | 1 | 9 | 8.2µM* | -65*
COc1ccc(-c2nn(CCC#N)cc2C(=O)NCc2ccccc2)cc1 | 27% | 2% | 9 | -1 | -19% | 13
COc1cc(C)c(CN2CC=C(c3ccc(F)cc3)CC2)cc1C | ? | / | 1 | -15 | -10% | 8
COC(=O)C1=C(c2ccc(-c3ccccc3)c(F)c2)C[C@@H]2CC[C@H]1N2C(=O)NCc1cccc2ccccc12 | 23µM* | 1% | -15 | -15 | 23µM* | 11
CC(C)S(=O)(=O)N1Cc2ccccc2-n2nncc2C1 | 10% | / | -7 | 2 | -1% | -2
Cc1ccc(-c2nc3ccccc3c(=O)n2-c2cccc(O)c2)cc1 | 8.2µM* | 2% | -3 | -5 | 2.3µM* | 29
O=C(c1ccc(CNS(=O)(=O)c2ccc(Br)cc2)cc1)N1CCC2(CC1)OCCO2 | 9.2µM* | 3% | 3 | 2 | ? | 25
CN(C)C(=O)Oc1cc(OC(=O)N(C)C)cc([C@@H](O)CNC(C)(C)C)c1 | / | 14%[21 µM] | / | / | / | /
O=C(O)c1ccccc1Nc1cccc(C(F)(F)F)c1 | 15µM* | 8% | 5 | -9 | 12µM*! | 24
